The results in this text go back to PubChem BioAssay AID1347420 (Sanford-Burnham Center for Chemical Genomics, 2020).

SMILES strings stand for the structures. “And” between values parts separate entries of the source, which are not always exact repeats. Identical values can stand only once. About 980 (75%) of roughly 1,300 compounds were called active. Not shown: some 4% with an inconclusive outcome. The list shows a part of the results.

This test deals with Sulfhydryl oxidase 1 (Homo sapiens) (UniProt O00391). The experiment in a line: QSOX1 enzyme inhibitors, primary screen, biochemical, HyperBlu H2O2 luminescence, HTS (AID 1347420). Note: values above 100% were filed as inconclusive. As to conditions: recombinant QSOX1, HyperBlu H2O2 luminescence; at 12.5 µM; active compounds read high; active = any value above zero.
Sulfhydryl oxidase 1 (Homo sapiens), sequence (O00391 whole entry, looked up): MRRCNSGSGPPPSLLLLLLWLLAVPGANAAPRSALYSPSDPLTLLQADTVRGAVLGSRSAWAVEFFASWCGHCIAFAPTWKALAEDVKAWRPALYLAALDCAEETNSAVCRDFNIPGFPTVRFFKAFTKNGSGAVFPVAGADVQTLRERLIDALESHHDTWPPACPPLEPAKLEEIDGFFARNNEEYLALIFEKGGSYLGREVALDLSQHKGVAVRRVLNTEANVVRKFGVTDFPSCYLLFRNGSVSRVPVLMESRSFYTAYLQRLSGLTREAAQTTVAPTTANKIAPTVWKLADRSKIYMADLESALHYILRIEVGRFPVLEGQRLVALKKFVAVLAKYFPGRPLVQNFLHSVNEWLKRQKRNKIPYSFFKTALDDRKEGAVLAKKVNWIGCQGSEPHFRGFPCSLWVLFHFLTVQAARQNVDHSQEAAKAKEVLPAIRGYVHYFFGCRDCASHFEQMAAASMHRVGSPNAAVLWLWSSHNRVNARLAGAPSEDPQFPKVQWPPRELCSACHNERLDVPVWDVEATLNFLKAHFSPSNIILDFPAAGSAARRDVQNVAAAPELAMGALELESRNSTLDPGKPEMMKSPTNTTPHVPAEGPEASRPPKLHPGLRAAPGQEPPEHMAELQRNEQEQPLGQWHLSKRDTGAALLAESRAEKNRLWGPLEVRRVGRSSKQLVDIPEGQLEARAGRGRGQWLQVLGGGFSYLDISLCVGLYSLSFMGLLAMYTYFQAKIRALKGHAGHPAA
A word on the inhibition: it is the drop in the measured response relative to a control, in per cent. As for `C#CCn1c(=O)c2c(ncn2C)n(C)c1=O`, the inhibition was 4% (active).
With `COc1ccc(/C=C/C(=O)Nc2ccccc2C(=O)O)cc1OC` the figure was 4.9% (active); with `O=C(O)C1=CCCN(CCON=C(c2ccccc2)c2ccccc2)C1`, -7.5% (inactive).
Consider `CC(C)(C)c1onc(OCP(=O)(O)O)c1CC(N)C(=O)O` (stereo not drawn), for which the inhibition is 24.4% (active).
Under `O=c1c(-c2ccc(O)cc2)coc2cc(O)cc(O)c12` stands 33.2% (active); under `NC(N)=NC(=O)c1nc(Cl)c(N)nc1N`, 20.2% (active); under `C/C(=C\c1ccc(C(=O)O)cc1)c1ccc2c(c1)C(C)(C)CCC2(C)C`, 5.8% (active).
With `CC(C)N(CCC(=O)c1ccc2ccccc2c1)Cc1ccccc1` the figure was 5.9% (active).
Under `CNCCCC1c2ccccc2C=Cc2ccccc21` stands 3.6% (active).
As to `CC[C@H]1CN2CCc3cc(OC)c(OC)cc3[C@@H]2C[C@@H]1C[C@H]1NCCc2cc(OC)c(OC)cc21`, the inhibition is 13% (active).
Take `O=c1ccn([C@@H]2O[C@H](COP(=O)(O)OP(=O)(O)O)[C@@H](O)[C@H]2O)c(=O)[nH]1`: the inhibition was -0.8% (inactive).
Under `CN(C)CC[C@@H](c1ccc(Br)cc1)c1ccccn1` stands -5.9% (inactive).
With `Cc1nc2sccn2c(=O)c1CCN1CCC(=C(c2ccccc2)c2ccc(F)cc2)CC1` the figure was 2.9% (active); with `COC(=O)[C@@H](N)Cc1ccc(O)c(O)c1`, 48.2% (active).
Under `CC(=O)O[C@H]1CC2(C)[C@@H](C[C@@H](O)[C@H]3[C@@]4(C)CC[C@@H](O)[C@@H](C)[C@@H]4CC[C@@]32C)/C1=C(/CCC=C(C)C)C(=O)O` (stereo partly drawn) stands 15.9% (active); under `CC1=NS(=O)(=O)c2cc(Cl)ccc2N1`, 34.8% (active); under `CC(C(=O)O)c1cccc(C(=O)c2ccccc2)c1` (stereo not drawn), 8.2% (active).
Consider `Nc1ncnc2c1ncn2[C@@H]1O[C@H](CO)[C@H](O)C1O` (stereo partly drawn), for which the inhibition was 13.8% (active).
With `CCN(CC)CCCCCCCCOC(=O)c1cc(OC)c(OC)c(OC)c1` the figure was 17.3% (active).
With `CC(=O)C(C)=O` the figure was 5.7% (active); with `COc1cc2ncnc(Nc3cccc(Cl)c3)c2cc1OC`, 0.4% (active); with `CCCCS(=N)(=O)CC[C@H](N)C(=O)O` (stereo partly drawn), -12.9% (inactive).
Under `OC[C@H]1O[C@@H](n2cnc3c(NC4CCCCC4)ncnc32)[C@H](O)[C@@H]1O` stands 19.1% (active); under `CCCCOC(=O)NS(=O)(=O)c1sc(CC(C)C)cc1-c1ccc(Cn2c(CC)nc3c(C)cc(C)nc32)cc1`, 15.1% (active).
`CCCCCC[C@@H]([C@@H](C)O)n1cnc2c(N)ncnc21`: the inhibition was 7.4% (active).
On to `NC(=O)c1cc[n+](CC2=C(C(=O)O)N3C(=O)[C@@H](NC(=O)[C@@H](c4ccccc4)S(=O)(=O)[O-])[C@H]3SC2)cc1`, for which the inhibition is 14.6% (active).
Under `Nc1nc(OCC2CCCCC2)c2[nH]cnc2n1` stands 11.1% (active).
With `Cc1cccc(C(=O)NCN2CCN(c3ccccc3C#N)CC2)c1` the figure was -17.3% (inactive); with `CC(=O)N1CCN(c2ccc(OC[C@H]3CO[C@](Cn4ccnc4)(c4ccc(Cl)cc4Cl)O3)cc2)CC1`, 56.3% (active).
For the compound `COc1ccc2c(c1OC)C(=O)O[C@@H]2[C@H]1c2c(cc3c(c2OC)OCO3)CCN1C`, the inhibition was 14.1% (active).
Under `Clc1ccc(Cn2c(CN3CCCC3)nc3ccccc32)cc1` stands -2.3% (inactive); under `CC(C)(C)c1ccc(/C=C/C(=O)Nc2ccc3c(c2)OCCO3)cc1`, 17.7% (active).
With `O=C1N=C([O-])CN1/N=C/C1=C[C+]=C(c2ccc([N+](=O)[O-])cc2)O1` the figure was 53% (active).
Under `O=c1onc2n1-c1cc(Br)ccc1OC2` stands 5.7% (active); under `CCC1(O)CC2CN(CCc3c([nH]c4ccccc34)[C@@](C(=O)OC)(c3cc4c(cc3OC)N(C=O)C3[C@]45CCN4CC=C[C@@](CC)([C@@H](OC(C)=O)[C@]3(O)C(=O)OC)[C@H]45)C2)C1` (stereo partly drawn), 2.9% (active).
Regarding `N[C@@H](Cn1ccc(=O)c(O)c1)C(=O)O`, the inhibition was 10.1% (active).
Under `COc1ccc(C(=O)NCc2cccnc2)cc1C(=O)NCc1cccnc1` stands 1.3% (active).
With `NC(N)=N/N=C/c1c(Cl)cccc1Cl` the figure was -6.1% (inactive); with `COC(=O)Nc1nc2ccc(C(=O)c3cccs3)cc2[nH]1`, 12.3% (active); with `Cc1cc(NC(=O)Nc2ccc3c(ccn3C)c2)sn1`, 13.4% (active).
With `O=C(CCCN1CCC(O)(c2cccc(C(F)(F)F)c2)CC1)c1ccc(F)cc1`, the inhibition is 1.8% (active).
With `CCN(CC)CCNC(=O)c1ccc(N)cc1` the figure was 7.8% (active); with `Oc1cc2c(cc1O)C(c1ccccc1)CNCC2` (stereo not drawn), 57.5% (active); with `CN(Cc1cnc2nc(N)nc(N)c2n1)c1ccc(C(=O)N[C@@H](CCC(=O)O)C(=O)O)cc1`, 3.6% (active).
Under `CN/C(=C\[N+](=O)[O-])NCCSCc1ccc(CN(C)C)o1` stands 14.5% (active).
With `COC(=O)c1c(C)[nH]c(C)c1C(=O)c1ccccc1Cc1ccccc1` the figure was -0.5% (inactive); with `N=C(N)c1ccccc1`, -0.4% (inactive); with `OCC1O[C@H](O)C(Cl)C(O)C1O` (stereo partly drawn), 23.9% (active).
Take `Cc1cc(NC2CCCCC2)nc(-n2nc(C)cc2C)n1`: the inhibition is 6.3% (active).
Under `CC(C)NCC(O)c1ccc(O)c(O)c1` (stereo not drawn) stands 29% (active) and 11.6% (active); under `CN1CCC(=C2c3ccccc3CC(=O)c3sccc32)CC1`, 6.3% (active).
Under `CCn1nc(C(=O)O)c(=O)c2cc3c(cc21)OCO3` stands 0% (inactive); under `CCN(CC)c1ncnc2c1ncn2[C@@H]1O[C@H](COP(=O)(O)OP(=O)(O)C(Br)(Br)P(=O)(O)O)[C@@H](O)[C@H]1O`, -3% (inactive); under `OCCN1CCN(CC/C=C2/c3ccccc3Sc3ccc(C(F)(F)F)cc32)CC1`, 3.4% (active).
With `COCCOC(=O)C1=C(C)NC(C)=C(C(=O)OC/C=C/c2ccccc2)C1c1cccc([N+](=O)[O-])c1` (stereo not drawn) the figure was 32.1% (active); with `NC(Cc1ccc(Cl)cc1)C(=O)O` (stereo not drawn), 6.1% (active); with `Nc1nc(Nc2ccccc2)nc2c1ncn2[C@@H]1O[C@H](CO)[C@H](O)C1O` (stereo partly drawn), 8.8% (active).
As to `CC(=O)SC1CC2=CC(=O)CC[C@]2(C)C2CC[C@@]3(C)C(CC[C@@]34CCC(=O)O4)C12` (stereo partly drawn), the inhibition is 5.4% (active).
With `CC1=C(/C=C/C(C)=C/C=C/C(C)=C\C(=O)O)C(C)(C)CCC1` the figure was 3.1% (active).
With `CCCn1c(=O)[nH]c(=O)c2[nH]cnc21` the figure was 3.6% (active); with `COc1ccccc1N1CCN(CC(O)COc2cccc3ccccc23)CC1` (stereo not drawn), 11.9% (active).
With `C#C[C@]1(O)CC[C@H]2[C@@H]3CCC4=Cc5oncc5CC4(C)[C@H]3CCC21C` (stereo partly drawn) the figure was 22.1% (active); with `[Li+]`, 6.5% (active); with `C=C/C(C)=C/[C@@]1(C)SC(=O)C(C)=C1O`, 13.4% (active).
`Nc1ncnc2c1c(-c1ccc(Oc3ccccc3)cc1)cn2C1CCCC1`: the inhibition was 7.6% (active).
Consider `N=C(N)SCCN`, for which the inhibition is -3.9% (inactive).
Under `N[C@@H](COP(=O)(O)O)C(=O)O` stands 1.7% (active); under `Nn1nnc2ccccc21`, 21.7% (active); under `CN1CCC2(CCN3CCc4c(oc5ccccc45)C3C2)N(C)C1=O` (stereo not drawn), 4.5% (active).
With `CCCCNC(=O)NS(=O)(=O)c1ccc(C)cc1` the figure was 10.2% (active); with `C[C@](Cc1ccc(O)c(O)c1)(NN)C(=O)O`, 44.1% (active).
Under `O=C1CCc2cc(OCCCCc3nnnn3C3CCCCC3)ccc2N1` stands 11.5% (active); under `CC(C)(Oc1ccc(C2CC2(Cl)Cl)cc1)C(=O)O` (stereo not drawn), -2.9% (inactive); under `CCOC(=O)C1=C[C@]2(CC)CCCN3CCc4c(n1c1ccccc41)[C@@H]32`, 8.5% (active).
Regarding `C=CCN1CCc2c(cc(O)c(O)c2Cl)C(c2ccccc2)C1` (stereo not drawn), the inhibition is 84.4% (active).
Under `CNC[C@H](O)c1cccc(O)c1` stands 17% (active); under `CCCCCC(O)CCCC(=O)O` (stereo not drawn), -0.3% (inactive); under `O=C(O)/C=C/C(O)c1ccc(Cl)cc1` (stereo not drawn), -40.2% (inactive).
